Rab9 prom act: activates the Rab9 promoter; Huh7 Rab9 promoter-luciferase reporter, luminescence, 24 h; Potency, µM (doses to about 9.22 µM), without a hit: at the top dose activation, negative = inhibition, usual class: activators; 320,000 compounds, 2.8% hits; AID 485297; also: % of control where 0% means no effect; nearly all actives have a fitted effect of over 60% in size
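Cell-based reporter: Huh7 stable for Rab9 promoter-driven luciferase, plated in reduced-serum medium with 10% FBS at 1500 cells/well, compound-treated 24 h at 37 °C, luminescence read after 10 min reagent.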
SMN2 splice up: increases expression of the SMN2 splice variant | Potency, µM (highest dose often 46.1 µM), for inactives: top-dose activity change, positive = activation, usual class: activators | 210,000 compounds, 2.8% hits | HEK293 SMN2-luciferase splicing reporter, luminescence, 30-36 h; also: % of control where 0% means no effect; nearly all actives have a fitted effect of over 55% in size
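HEK293 cells carry an SMN2 minigene-luciferase reporter in which exon 7 inclusion puts luciferase in frame. Cells were seeded at 2000 cells/well, attached for 10-12 hours, then exposed to compounds for 30-36 hours at 37C before ONE-Glo luminescence.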
NPC1 promoter act: activates the NPC1 promoter | Huh7 NPC1 promoter luciferase reporter, 24 h | Potency, µM (highest dose often 9.22 µM), for the others: at the highest dose activation, hits mostly activators | 320,000 compounds, 2.4% hits | AID 485313; also: % of control where 0% means no effect; nearly all actives have a fitted effect of over 60% in size
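Stable NPC1-promoter luciferase Huh7 line; cpd (DMSO) 24 h, 37 °C, 5% CO2; Amplite luciferase reagent 10 min RT; luminescence readout. qHTS format.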
FLuc counter: firefly luciferase modulation, counter-screen for miR-21 project; Potency, µM (top dose mostly 57.5 µM), for the others: at the top dose activity change, negative = inhibition, hits mostly inhibitors; AID 588342; 360,000 compounds, 6.9% hits; purified FLuc, Km substrates, luminescence inhibition; P08659;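 also: plate controls were vehicle for no effect and reference inhibitor for full effect; nearly all actives have a fitted effect of over 55% in size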
Target sequence (P08659 whole entry, looked up): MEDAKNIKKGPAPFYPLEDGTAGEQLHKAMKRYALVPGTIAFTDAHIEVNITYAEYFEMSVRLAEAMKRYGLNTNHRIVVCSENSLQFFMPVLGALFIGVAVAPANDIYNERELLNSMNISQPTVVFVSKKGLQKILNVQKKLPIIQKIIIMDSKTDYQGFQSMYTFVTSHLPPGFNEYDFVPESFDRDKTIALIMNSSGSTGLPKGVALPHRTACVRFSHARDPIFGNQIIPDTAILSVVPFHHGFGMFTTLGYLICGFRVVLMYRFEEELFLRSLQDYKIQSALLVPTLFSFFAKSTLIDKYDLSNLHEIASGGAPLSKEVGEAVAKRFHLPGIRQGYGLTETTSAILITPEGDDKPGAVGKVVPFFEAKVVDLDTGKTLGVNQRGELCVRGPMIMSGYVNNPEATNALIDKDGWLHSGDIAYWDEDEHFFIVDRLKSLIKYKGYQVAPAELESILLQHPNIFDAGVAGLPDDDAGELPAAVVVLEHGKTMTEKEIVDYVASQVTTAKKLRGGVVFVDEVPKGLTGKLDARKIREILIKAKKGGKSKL
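Purified P. pyralis luciferase, 10 nM final, with Km-level 10 uM D-luciferin and 10 uM ATP in 50 mM Tris acetate pH 7.5, 10 mM Mg acetate, 0.01% Tween-20, 0.05% BSA; 6-point qHTS titration about 60 µM downward; luminescence read.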
ELG1 genotoxic: genotoxicity induction in ELG1-luciferase HEK293T cells. HEK293T ELG1-luciferase reporter, luminescence, 16 h. Potency, µM (doses to about 46 µM), without a hit: top-dose activity change, positive = activation, usual class: activators. 330,000 compounds, 1.3% hits; also: % of control where 0% means no effect; nearly all actives have a fitted effect of over 60% in size
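Step 1: seed 2,000 HEK293T ELG1-luciferase cells per well. Step 2: add compound or DMSO, incubate 16 hr at 37 °C. Step 3: ONE-Glo, 30 min at room temperature, read luminescence.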
Starred values were filed as active, the others as inactive; [ ] = another dose, or the depositor's remark. Sampled rows, rich in hits. Any-hit rate of the full collection: about 7.4%. Calls follow the shape of the dose curve; as a rule, active = well fitted curve in the direction sought with a large enough effect; inconclusive = small, poorly fitted or top-dose-only effect, or another doubt; inactive = no such curve, though single readings can be large; an effect the other way counts as inactive or inconclusive. Potency is read from the fitted curve at half-maximal effect.

Screening NNC(=O)c1cc2cc3ccccc3nc2s1 returned Rab9 prom act 26%, SMN2 splice up 1%, NPC1 promoter act 8%, FLuc counter 21µM* and ELG1 genotoxic -1%.
`O=C(Cc1ccccc1)NCc1ccc2c(c1)OCO2` gave Rab9 prom act inconclusive, SMN2 splice up 11%, NPC1 promoter act 2.8µM*, FLuc counter 7.6µM* and ELG1 genotoxic 15µM*.
Screening O=c1c2ccccc2c2ccccc2c(=O)n1-c1cc2c3ccccc3ccc2c2ccccc12 returned SMN2 splice up -11%[9.22 µM].
`CCc1nnc(NC(=O)CSc2nc3c(cc2C#N)CCC3)s1` gave Rab9 prom act 2.2µM*, SMN2 splice up 13µM*, NPC1 promoter act 2.8µM*, FLuc counter 0.85µM* and ELG1 genotoxic inconclusive.
For CCN(C(=O)c1cc2cccc(OC)c2oc1=O)c1ccccc1 the results were Rab9 prom act 1%, SMN2 splice up 10µM*, NPC1 promoter act -4%, FLuc counter 1% and ELG1 genotoxic -5%.
CCC(=O)Nc1ccc(C(=O)Nc2ccc3c(c2)OCO3)cc1 was read as Rab9 prom act 14%, SMN2 splice up 2%, NPC1 promoter act 18%, FLuc counter inconclusive and ELG1 genotoxic 11%.
O=C(O)c1ccccc1-c1ccccc1C(=O)Nc1cccc(-c2nc3ccccc3o2)c1 was read as Rab9 prom act -4%, NPC1 promoter act 0%, FLuc counter 8.5µM* and ELG1 genotoxic 6%.
O=C(/C=C/c1ccc(Cl)cc1)NCc1ccco1 was read as Rab9 prom act 21%, SMN2 splice up 24%, NPC1 promoter act 6%, FLuc counter 13µM* and ELG1 genotoxic 12%.
For CCOC(=O)Cc1csc(NC(=O)c2ccc(Cl)s2)n1 the results were Rab9 prom act 1%, NPC1 promoter act -11%, FLuc counter inconclusive and ELG1 genotoxic 13%.
Screening O=C(Nc1ccccc1C(=O)Nc1ccc(F)cc1)c1ccco1 returned Rab9 prom act -5%, NPC1 promoter act -3%, FLuc counter inconclusive and ELG1 genotoxic -1%.
COc1ccccc1-n1cc(C(=O)NCC(=O)N2CCN(c3ccccc3)CC2)c2ccccc2c1=O was read as Rab9 prom act inconclusive, SMN2 splice up inconclusive, NPC1 promoter act 28%, FLuc counter 0.76µM* and ELG1 genotoxic 15%.
For CC1=C[N+](=O)c2ccccc2[N+]1=O the results were SMN2 splice up -7%[9.22 µM].
For COc1cc(OC)c(NC(=O)c2nnn(Cc3ccc(C)cc3)c2N)cc1Cl the results were SMN2 splice up 1% and FLuc counter -9%.
Screening COc1ccc(CCNC(=O)CCCCCn2c(=O)[nH]c3cc(OC)c(OC)cc3c2=O)cc1OC returned SMN2 splice up 0% and FLuc counter 0%.
Cc1nn(C)c2c1c(C(F)(F)F)cc(=O)n2CC(=O)N1CCC(C)CC1 was read as FLuc counter -2%.
O=c1[nH]c(-c2ccco2)nc2sc3c(c12)CCCC3 was read as Rab9 prom act 1.6µM*, SMN2 splice up 1µM*, NPC1 promoter act 2µM*, FLuc counter 3µM* and ELG1 genotoxic 9.2µM*.
O=C(Nc1ccc(Br)cn1)c1cccc(S(=O)(=O)N2CCCC2)c1 was read as ELG1 genotoxic -3%.
`Fc1ccc(Nc2nc(-c3ccncc3)cs2)cc1` gave Rab9 prom act inconclusive, SMN2 splice up inconclusive, NPC1 promoter act inconclusive, FLuc counter inconclusive and ELG1 genotoxic -1%.
Screening COC(=O)[C@@H]1C(O)[C@@H](C(=O)OC)[C@H](C)N(C)[C@@H]1C (stereo partly drawn) returned SMN2 splice up -5%[9.22 µM].
`Cc1cc(C(=O)Nc2sc3c(c2C#N)CCCC3)no1` gave Rab9 prom act 1.6µM*, SMN2 splice up 6.3µM*, NPC1 promoter act 3.2µM*, FLuc counter 2.4µM* and ELG1 genotoxic inconclusive.
CC(C)(C)c1ccc(-c2noc(C(=O)NN)n2)cc1 was read as Rab9 prom act 18%, NPC1 promoter act 23%, FLuc counter inconclusive and ELG1 genotoxic 1%.
For Cc1cc(-c2cc(-c3ccccc3)on2)nc(NC2CCCC2)n1 the results were Rab9 prom act 0%, NPC1 promoter act 8%, FLuc counter inconclusive and ELG1 genotoxic 3%.
For Cc1ccc(CNC(=O)Cn2c(=O)n(-c3ccc(C)cc3)c(=O)c3c2c2cc(C)ccc2n3C)cc1 the results were FLuc counter -7%.
`O=C(COC(=O)c1cnccn1)c1ccc2c(c1)CCCC2` gave Rab9 prom act 9%, SMN2 splice up 6%, NPC1 promoter act 9%, FLuc counter 4.8µM* and ELG1 genotoxic -4%.
For CCOc1ccccc1-c1nc(-c2ccc(-c3ccccc3)nc2OCC)no1 the results were SMN2 splice up 1% and FLuc counter 0%.
`CCCCCn1c(=O)[nH]c2cc(C(=O)Nc3ccc(OC)c(OC)c3)ccc2c1=O` gave SMN2 splice up -1% and FLuc counter -1%.
`O=C(CCN1C(=O)c2ccccc2C1=O)Nc1ccc(-c2cn3ccsc3n2)cc1` gave Rab9 prom act 2.2µM*, SMN2 splice up inconclusive, NPC1 promoter act inconclusive, FLuc counter 2.7µM* and ELG1 genotoxic inconclusive.
`CC1Sc2ccc(C(=O)Nc3ccc(S(=O)(=O)N(C)C)cc3)cc2NC1=O` (stereo not drawn) gave Rab9 prom act -7%, NPC1 promoter act -1%, FLuc counter -7% and ELG1 genotoxic -20%.
Screening Fc1ccccc1CSCc1nc2ccccc2[nH]1 returned Rab9 prom act 2.8µM*, SMN2 splice up 10µM*, NPC1 promoter act 4µM*, FLuc counter 17µM* and ELG1 genotoxic inconclusive.
`COC(=O)c1nc2ccc(N3CCOCC3)cc2c(C)c1C(=O)OC` gave Rab9 prom act 2.8µM*, SMN2 splice up 10µM*, NPC1 promoter act inconclusive, FLuc counter 2.4µM* and ELG1 genotoxic -3%.
Oc1ccc(-c2csc(Nc3ccccn3)n2)cc1O was read as Rab9 prom act -14%, NPC1 promoter act inconclusive, FLuc counter 9.5µM* and ELG1 genotoxic 3.7µM*.
CCOC(=O)CSc1nc2cc(OC)c(OC)cc2c2nc(-c3ccccc3)nn12 was read as SMN2 splice up 4% and FLuc counter 2%.
COC(=O)CSc1nc(N)c2c3c(sc2n1)C(c1ccccc1)SC(c1ccccc1)C3 (stereo not drawn) was read as Rab9 prom act -1%, SMN2 splice up 12%, NPC1 promoter act -6%, FLuc counter -3% and ELG1 genotoxic 4%.
For Cn1cc(CNC(=O)c2cnn3c2NC(=C2CC2)C=C3C(F)F)cn1 the results were FLuc counter 0%.
CC(=O)c1cccc(NC(=O)c2ccc3c(Cl)c4c(nc3c2)CCCC4)c1 was read as Rab9 prom act 13%, SMN2 splice up -5%, NPC1 promoter act 5%, FLuc counter inconclusive and ELG1 genotoxic 0%.
